Source: PubChem (National Center for Advancing Translational Sciences (NCATS))
The list is not random: actives were taken first. Their share in the collection is about 6.3%.
HepG2 viability: qHTS for Inhibitors of TGF-b: Cytotox Counterscreen; HepG2 CAGA-GFP viability, ATP luminescence, 18 h; Potency, µM (top dose mostly 46.1 µM), most hits filed as cytotoxic; AID 588856, 2011; 410,000 compounds, 0.76% hits
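CellTiter-Glo luminescence gave cytotoxicity after 18 hours at 37 degrees C. The cells were HepG2 CAGA-GFP in 1% FBS DMEM, stimulated with 500 pg/mL TGF-beta after compound addition. %Activity was normalised to no-cell wells (complete cell-killing) and DMSO (no toxicity), and curves were fitted and classified.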
Gal4-VP16 FLuc: VP16 counterscreen qHTS for inhibitors of ROR gamma transcriptional activity. Drosophila S2 Gal4-VP16 UAS-luciferase, luminescence, 20 h. 310,000 compounds, 3.5% hits. Potency, µM (series often up to 53.6 µM), most hits filed as inhibitors;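 further: Gal4-VP16 expression switched on by copper sulfate through the metallothionein promoter; nearly all actives have a fitted effect of over 50% in size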
ATXN2 expr inh: Primary qHTS for Inhibitors of ATXN expression. HEK-293 ATXN2-luciferase reporter, luminescence, 24 h. Potency, µM (doses to about 57 µM), actives largely listed as inhibitors. 360,000 compounds, 0.72% hits. AID 1745845, 2022; further: nearly all actives have a fitted effect of over 55% in size
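qHTS (up to 57 uM final) was run with 24 h compound exposure of reporter cells at 37 °C. Each well was multiplexed: SteadyGlo luminescence measured ATXN2-luciferase expression after a fluorogenic Gly-Phe-AFC viability readout (25 uM final).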
ATXN viability: Viability Counterscreen for Primary qHTS for Inhibitors of ATXN expression. S2 cells (HEK-293 line with an ATXN2-luciferase reporter) viability, CellTiter-Fluor protease fluorescence, 24 h. Potency, µM (titrated, usually from 56.7 µM), hits mostly cytotoxic. 400,000 compounds, 0.49% hits. AID 651635, 2014; further: nearly all actives have a fitted effect of over 40% in size
TGFb inhibitor: qHTS for Inhibitors of TGF-b | HepG2 CAGA-GFP TGF-b/SMAD3 reporter, GFP fluorescence, 18 h; TGF-beta stimulated, 500 pg/mL final | Potency, µM (doses to about 46.1 µM), most hits filed as inhibitors | 410,000 compounds, 1.2% hits | AID 588855, 2011; further: nearly all actives have a fitted effect of over 65% in size
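HEPG2 CAGA-GFP reporter cells (1000/well, DMEM with 1% FBS) received compounds, then recombinant TGF-beta at 500 pg/mL final for 18 hours at 37 degrees C. Per-cell GFP summed per well was normalised to unstimulated and stimulated DMSO controls before curve fitting.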
RORg inh: qHTS for inhibitors of ROR gamma transcriptional activity; Nuclear receptor ROR-gamma (Mus musculus), P51450; Drosophila S2 Gal4-RORgamma UAS-luciferase reporter, 20 h; Potency, µM (doses to about 53.6 µM), usual class: inhibitors; 310,000 compounds, 5.4% hits; further: nearly all actives have a fitted effect of over 60% in size
Target sequence (P51450 whole entry, looked up, the tested form may be a part): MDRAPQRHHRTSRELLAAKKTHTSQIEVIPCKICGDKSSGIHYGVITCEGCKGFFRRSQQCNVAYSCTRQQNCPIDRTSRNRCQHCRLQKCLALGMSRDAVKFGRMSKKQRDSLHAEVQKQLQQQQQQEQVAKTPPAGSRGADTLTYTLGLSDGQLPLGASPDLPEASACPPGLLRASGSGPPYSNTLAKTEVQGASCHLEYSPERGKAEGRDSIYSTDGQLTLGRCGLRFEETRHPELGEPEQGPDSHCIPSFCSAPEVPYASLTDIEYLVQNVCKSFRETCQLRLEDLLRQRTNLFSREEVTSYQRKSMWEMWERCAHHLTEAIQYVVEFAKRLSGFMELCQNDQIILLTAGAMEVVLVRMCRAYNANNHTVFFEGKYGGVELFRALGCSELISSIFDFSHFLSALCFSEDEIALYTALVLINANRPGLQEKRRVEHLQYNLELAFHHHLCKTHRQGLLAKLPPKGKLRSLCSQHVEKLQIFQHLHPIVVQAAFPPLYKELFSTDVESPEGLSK
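In this cell-based reporter format, copper sulfate (700 uM final) drives Gal4–ROR gamma fusion expression from a metallothionein promoter in Drosophila Schneider cells; compounds preincubated 1 hr, reporter read after 20 hr at ambient temperature.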
A number is an active result; ! = a repeat was not active; [ ] = remark or other dose. The call rests on the fitted dose curve; in most records, active means well fitted curve in the direction sought with a large enough effect; inconclusive means small, poorly fitted or top-dose-only effect, or another doubt; inactive means no such curve, though single readings can be large; an effect the other way counts as inactive or inconclusive.

What do the screens show for `C/C(=N/NC(=O)c1cc2ccccc2cc1O)C1C(=O)c2ccccc2C1=O`?
HepG2 viability: inactive; Gal4-VP16 FLuc: 18µM; ATXN2 expr inh: inactive; ATXN viability: inactive; TGFb inhibitor: inactive; RORg inh: inconclusive

What do the screens show for `O=C(Nc1ccncc1)C1CCCN(S(=O)(=O)c2cccc3cccnc23)C1` (configuration not stated)?
HepG2 viability: inactive; Gal4-VP16 FLuc: inactive; ATXN2 expr inh: inconclusive; ATXN viability: inconclusive; TGFb inhibitor: inactive; RORg inh: inactive

How did Cc1ccc(CS(=O)(=O)c2ncc(Cl)c(C(=O)Nc3nnc(C(C)C)s3)n2)cc1 do in these assays?
HepG2 viability: 11.2µM!; Gal4-VP16 FLuc: 7.08µM; ATXN2 expr inh: inconclusive; ATXN viability: inconclusive; TGFb inhibitor: 12.6µM; RORg inh: inconclusive

Results for CCCn1c(=S)[nH]c2cc(Cl)ccc21 ?
HepG2 viability: inactive; Gal4-VP16 FLuc: 18µM; ATXN2 expr inh: inactive; ATXN viability: inactive; TGFb inhibitor: inactive; RORg inh: 5µM

Results for C=C1N[C@]2(C(=O)COC(C)=O)[C@@H](C[C@H]3[C@@H]4CCC5=CC(=O)C=C[C@]5(C)[C@H]4[C@@H](O)C[C@@]32C)O1 ?
Gal4-VP16 FLuc: inactive; RORg inh: inactive

What do the screens show for `O=C(CCl)Nc1ccccc1Sc1ccc(Cl)cc1`?
HepG2 viability: inactive; Gal4-VP16 FLuc: inactive; TGFb inhibitor: inactive; RORg inh: inconclusive

Results for Clc1cccc(-n2ncc3c(NCCC4=CCCCC4)ncnc32)c1 ?
HepG2 viability: inactive; ATXN2 expr inh: inactive; ATXN viability: inactive; TGFb inhibitor: inactive

How did CCn1nc(-c2ccccc2)c(-c2ccccc2)c(C(=O)OCCOC)c1=O do in these assays?
HepG2 viability: inactive; TGFb inhibitor: inactive

What do the screens show for `CCN(CC)c1ccc(NS(=O)(=O)c2ccc(-c3cnc(C4CC4)o3)cc2)c(C)c1`?
HepG2 viability: inactive; ATXN2 expr inh: inconclusive; ATXN viability: inconclusive; TGFb inhibitor: inconclusive

What do the screens show for `CC(=O)c1ccc(NC(=O)c2onc(C)c2Cl)cc1`?
HepG2 viability: inactive; Gal4-VP16 FLuc: inactive; ATXN2 expr inh: inactive; ATXN viability: inactive; TGFb inhibitor: inactive; RORg inh: inactive

Results for Clc1ccc(COn2c(-c3ccccc3)nc3ccccc32)cc1 ?
HepG2 viability: inactive; Gal4-VP16 FLuc: inconclusive; ATXN2 expr inh: inactive; ATXN viability: inactive; TGFb inhibitor: inactive; RORg inh: 10µM

How did c1cn2c(-c3ccoc3)cncc2n1 do in these assays?
HepG2 viability: inactive; ATXN2 expr inh: inactive; ATXN viability: inactive; TGFb inhibitor: inactive

How did CCOC(=O)CN1C(c2ccc(O)cc2)Nc2ccc(Br)cc2C1c1ccccc1 (configuration not stated) do in these assays?
HepG2 viability: inactive; Gal4-VP16 FLuc: inconclusive; ATXN2 expr inh: inconclusive; ATXN viability: 20µM; TGFb inhibitor: inconclusive; RORg inh: inactive

What do the screens show for `Cc1ccc(/C=N/NC(=O)C2CC(=O)N(c3ccccc3)C2)s1` (configuration not stated)?
HepG2 viability: inactive; Gal4-VP16 FLuc: inactive; ATXN2 expr inh: inactive; ATXN viability: inactive; TGFb inhibitor: inactive; RORg inh: inactive

Results for O=C(Nc1ccncc1)c1ccc2c(c1)C(=O)N(C1CCCCC1)C2=O ?
HepG2 viability: inactive; Gal4-VP16 FLuc: 11.2µM; ATXN2 expr inh: inactive; ATXN viability: inactive; TGFb inhibitor: inactive; RORg inh: inconclusive

Results for CCn1cc2nc(SCc3cc(C)ccc3C)n(CCc3ccccc3)c(=O)c2n1 ?
HepG2 viability: inactive; ATXN2 expr inh: inactive; ATXN viability: inactive; TGFb inhibitor: inactive

Results for C=CCOn1c(-n2nc(C)cc2C)nc2ccccc2c1=O ?
HepG2 viability: inactive; Gal4-VP16 FLuc: inactive; ATXN2 expr inh: inactive; ATXN viability: inactive; TGFb inhibitor: inactive; RORg inh: inconclusive

How did O=C(NCCc1ccccc1)C1CC(=O)N(C2CCCCCC2)C1 (configuration not stated) do in these assays?
HepG2 viability: inactive; Gal4-VP16 FLuc: inactive; ATXN2 expr inh: inactive; ATXN viability: inactive; TGFb inhibitor: inactive; RORg inh: inactive

How did Cc1nnc(N/N=C/c2ccc(-c3ccccc3F)o2)n1N do in these assays?
HepG2 viability: inactive; Gal4-VP16 FLuc: inconclusive; ATXN2 expr inh: inactive; ATXN viability: inactive; TGFb inhibitor: inconclusive; RORg inh: 7.9µM

How did CC(C)C[C@@H](CO)N(Cc1ccccc1)S(=O)(=O)N(Cc1ccccc1)[C@@H](CO)CC(C)C do in these assays?
HepG2 viability: 16µM; ATXN2 expr inh: inconclusive; ATXN viability: inconclusive; TGFb inhibitor: 10µM

How did Cc1cc(C)n2nc(C(=O)N/N=C/c3c4ccccc4cc4ccccc34)nc2n1 do in these assays?
HepG2 viability: inactive; Gal4-VP16 FLuc: 17.8µM; ATXN2 expr inh: inconclusive; ATXN viability: inactive; TGFb inhibitor: inconclusive; RORg inh: 35.5µM

Results for COc1ccc(Cc2cc(NCc3ccccc3)c3ncn(C(C)C)c3c2)cc1 ?
HepG2 viability: 11µM; ATXN2 expr inh: inactive; ATXN viability: inconclusive; TGFb inhibitor: inconclusive

Results for Cc1cccc(NC(=S)NC2CCCCC2)n1 ?
HepG2 viability: inactive; Gal4-VP16 FLuc: 4.5µM; ATXN2 expr inh: inactive[11.3 µM]; ATXN viability: inactive; TGFb inhibitor: inactive; RORg inh: 1µM

Results for Cc1ccc(N2CN(Cc3ccco3)CNC2=S)c(C)c1 ?
HepG2 viability: inactive; Gal4-VP16 FLuc: inactive; ATXN2 expr inh: inactive; ATXN viability: inactive; TGFb inhibitor: inactive; RORg inh: inactive

How did C=CCC[C@@H](Cc1ccc(F)cc1)C(=O)OC[C@H](Cc1c[nH]c2ccccc12)NC(=O)[C@@H](CC=C)CC(=O)N[C@@H](CO)Cc1ccccc1 do in these assays?
HepG2 viability: inactive; ATXN2 expr inh: inactive; ATXN viability: inconclusive; TGFb inhibitor: inconclusive

How did Cn1c(=O)[nH]c(=O)c2c1nc([N+](=O)[O-])n2Cc1ccccc1 do in these assays?
HepG2 viability: 5µM; Gal4-VP16 FLuc: 5.6µM; ATXN2 expr inh: inconclusive; ATXN viability: 6µM; TGFb inhibitor: 5µM; RORg inh: 4µM
